Source: PubChem BioAssay (Broad Institute)
SIRT5 block – SIRT5 desuccinylase inhibitors, primary screen, biochemical, fluorescence imaging, single point, set 5; Purified SirT5, succinyl-peptide AMC, trypsin-coupled fluorescence; inhibition, % at 15 µM; actives 1.1% (n = 330,000); in the data active = inhibition above about 15%
ERp5 inh – inhibitors of ERp5-driven insulin aggregation, primary screen, biochemical, turbidity, absorbance 650 nm, single point | Protein disulfide-isomerase A6 (Homo sapiens), Q15084 | 90 min | inhibition, % at 9.99 µM | actives 0.05% (n = 350,000);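 active = mean replicate inhibition above about 25%, with every replicate also reaching it, limit read from the data, passing the limit was not always enough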
DENV2 CPE rescue – inhibitors of DENV2 cytopathic effect, primary screen, cell-based, plate reader, single concentration; actives 1.7% (n = 350,000); CPE inhibition, % at 9.99 µM; DENV2-infected cells, cytopathic effect rescue; in the data active = CPE inhibition above about 20%, passing the limit was not always enough; tested in BHK-21 cells;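 also: 0% = median of neutral control wells and 100% = median of positive control wells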
Rtt109 Vps75 – inhibitors of C. albicans Rtt109/Vps75 HAT, primary screen, biochemical, ThioGlo CoA-SH fluorescence, plate reader; Histone acetyltransferase RTT109 (Candida albicans (strain SC5314 / ATCC MYA-2876)), …; inhibition, % at 34.9 µM; actives 0.16% (n = 330,000); purified Rtt109/Vps75, 4 h;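 active = inhibition of at least 50% in every replicate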
Target sequence (Q5AAJ8 whole entry, looked up): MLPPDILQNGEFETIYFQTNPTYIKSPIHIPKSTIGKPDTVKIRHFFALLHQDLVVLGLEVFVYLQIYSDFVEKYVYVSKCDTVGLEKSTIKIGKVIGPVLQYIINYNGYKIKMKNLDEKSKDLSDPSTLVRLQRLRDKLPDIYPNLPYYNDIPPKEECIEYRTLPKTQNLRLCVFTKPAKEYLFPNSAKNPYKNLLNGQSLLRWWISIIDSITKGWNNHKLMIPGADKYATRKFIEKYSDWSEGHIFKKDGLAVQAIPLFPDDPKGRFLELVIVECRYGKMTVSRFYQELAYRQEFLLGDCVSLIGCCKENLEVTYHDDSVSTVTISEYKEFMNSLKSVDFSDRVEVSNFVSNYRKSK
PDI inh – inhibitors of human PDI, primary screen, biochemical, turbidity, single point, plate reader | Protein disulfide-isomerase (Homo sapiens), P07237 | AID 588391, 2011 | PDI insulin aggregation turbidity, A650, 90 min | inhibition, % at 10 µM | actives 0.052% (n = 350,000);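 active = mean inhibition across replicates of 30% or more, whatever share of single replicates reach that level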
An asterisk follows results filed as active; ! = repeats disagree. Hits are enriched below; roughly 2.3% of the tested compounds scored in any of these assays.

`CN(C)c1cc[n+](CC(O)C[n+]2ccc(N(C)C)cc2)cc1` gave ERp5 inh -5, DENV2 CPE rescue 25*, Rtt109 Vps75 -18 and PDI inh 5.
For COc1ccc(CN2C(=O)NC(=O)/C(=C/c3ccc([N+](=O)[O-])s3)C2=O)cc1 the results were SIRT5 block 41*, ERp5 inh 2, DENV2 CPE rescue 7, Rtt109 Vps75 28 and PDI inh 0.
`CSC(=Nc1ccccc1)c1c(O)n(C)c(=O)n(C)c1=O` gave SIRT5 block 19*, ERp5 inh -1, Rtt109 Vps75 5 and PDI inh -3.
Screening C=Cc1ccc(Cn2c(C(=O)O)c(C=O)c3ccccc32)cc1 returned SIRT5 block 17*, ERp5 inh -7, DENV2 CPE rescue 2, Rtt109 Vps75 -1 and PDI inh -4.
Screening O=C1NC(=O)N(Cc2ccc(F)cc2)C(=O)/C1=C\c1ccc([N+](=O)[O-])s1 returned SIRT5 block 28*, ERp5 inh 3, DENV2 CPE rescue -1, Rtt109 Vps75 25 and PDI inh 7.
For CCN(CC)c1ccccc1 the results were ERp5 inh 3, DENV2 CPE rescue 129* and Rtt109 Vps75 6.
For O=C(O)c1cccc2c1NC(C(=O)O)C1CC(Sc3ccccc3[N+](=O)[O-])C(Cl)C21 (stereo unspecified) the results were Rtt109 Vps75 60* and PDI inh 12.
Screening Cc1ccc2nc(N3CCC(C(=O)N4CCC5(CC4)OCCO5)CC3)sc2c1 returned Rtt109 Vps75 1 and PDI inh -1.
For COC(=O)[C@@H]1[C@@H](CO)[C@@H]2Cn3c(ccc(C4=CCCC4)c3=O)[C@H]1N2Cc1ccccn1 the results were SIRT5 block -4, ERp5 inh -6 and DENV2 CPE rescue 118*.
`COC(=O)[C@@H]1[C@@H](CO)[C@@H]2Cn3c(ccc(C4=CCCCC4)c3=O)[C@H]1N2Cc1ccccc1OC` gave SIRT5 block -12, ERp5 inh 2 and DENV2 CPE rescue 24*.
CC=Cc1ccc2n(c1=O)C[C@@H]1[C@@H](CO)[C@H](C(=O)OC)[C@H]2N1C(=O)CC1CC1 (mixture of isomers) was read as SIRT5 block -12 and ERp5 inh -4.
Screening COC(=O)[C@H]1[C@H](CO)[C@H]2Cn3c(ccc(-c4ccccc4)c3=O)[C@@H]1N2CC1CCOCC1 returned SIRT5 block -5, ERp5 inh 2 and DENV2 CPE rescue -4.
Screening Cn1c(O)c(C(=Nc2ccccc2)SCc2ccccc2Cl)c(=O)n(C)c1=O returned SIRT5 block -1, ERp5 inh -1, DENV2 CPE rescue 1, Rtt109 Vps75 0 and PDI inh 1.
Screening CCCN1[C@@H]2c3ccc(-c4ccc(OC)cc4)c(=O)n3C[C@H]1[C@H](CO)[C@H]2C(=O)OC returned SIRT5 block -23, ERp5 inh 2 and DENV2 CPE rescue -4.
`C/C=C1\NC(=O)[C@H](C)NC(=O)[C@@H](NC(=O)[C@H](Cc2ccc(O)cc2)NC(=O)[C@@H](NC(=O)/C(C)=C/C)C(C)C)[C@@H](C)OC(=O)[C@H](CCCc2ccc(O)cc2)NC(=O)[C@@H](CCC(=O)O)NC1=O` gave SIRT5 block 22*, ERp5 inh 3 and DENV2 CPE rescue -4.
CS(=O)(=O)c1ccc(C2=C(CNC(=O)c3nccs3)[C@H]3CC[C@@H](C2)N3CCOc2ccccc2)cc1 was read as ERp5 inh 0, DENV2 CPE rescue 0 and PDI inh 0.
Screening C/C=C/c1ccc(C2[C@@H]3CN(Cc4cccnc4)C[C@H]2N3)cc1 (stereo partly specified) returned SIRT5 block -1, ERp5 inh -2 and DENV2 CPE rescue 10.
For COc1ccc2c3c1OC1C(=O)CC[C@@]4(O)[C@@H](C2)N(CC2CC2)CC[C@]314 (stereo partly specified) the results were ERp5 inh -6, DENV2 CPE rescue 11, Rtt109 Vps75 -4 and PDI inh 1.
Screening Clc1ccc(COC(Cn2ccnc2)c2ccc(Cl)cc2Cl)c(Cl)c1 (stereo unspecified) returned SIRT5 block -2, ERp5 inh 4, DENV2 CPE rescue 3, Rtt109 Vps75 74*! and PDI inh -8.
For CN(C)c1ccc([P+](=O)c2ccc(N(C)C)cc2)cc1 the results were SIRT5 block 0, ERp5 inh 2, DENV2 CPE rescue -2, Rtt109 Vps75 15 and PDI inh -1.
Screening COc1cc2c(c(OC)c1OC)-c1ccc(O)c(=O)cc1[C@@H](N)CC2 returned SIRT5 block 0, ERp5 inh 6, DENV2 CPE rescue 86* and Rtt109 Vps75 28.
CCN(CC)c1ccc(/C=C/[N+](=O)[O-])cc1 was read as SIRT5 block 1, ERp5 inh -1, DENV2 CPE rescue -2, Rtt109 Vps75 23 and PDI inh 1.
O=C(NC1CCCCC1)Oc1cc2oc(=O)sc2cc1Cl was read as SIRT5 block 1, ERp5 inh 1, DENV2 CPE rescue 15, Rtt109 Vps75 89* and PDI inh 5.
O=C1NC(=O)N(c2ccccc2F)C(=O)/C1=C/c1ccc(Sc2nc3ccccc3[nH]2)o1 was read as SIRT5 block 23*, ERp5 inh -5, DENV2 CPE rescue -9, Rtt109 Vps75 38 and PDI inh 6.
O=C(O)[C@H]1[C@H](CO)[C@H]2Cn3c(ccc(-c4cccc(F)c4)c3=O)[C@@H]1N2CCc1ccccc1 was read as SIRT5 block 1, ERp5 inh -5 and DENV2 CPE rescue -23.
`COC(=O)[C@@H]1[C@@H](CO)[C@@H]2Cn3c(ccc(/C=C/c4ccccc4)c3=O)[C@H]1N2CC1CCCC1` gave SIRT5 block -33, ERp5 inh 5 and DENV2 CPE rescue 11.
CS(=O)(=O)c1ccc(C2=C(CNC(=O)c3cccs3)[C@H]3CC[C@@H](C2)N3CCOc2ccccc2)cc1 was read as SIRT5 block 30*, ERp5 inh 3, DENV2 CPE rescue -2 and PDI inh 3.
O=C1CC[C@@]2(O)[C@H]3Cc4ccc(O)c5c4[C@@]2(CCN3CC2CC2)C1O5 (stereo partly specified) was read as ERp5 inh 2 and DENV2 CPE rescue 28*!.
`O=C1NC(=O)N(c2cccc(Cl)c2)C(=O)/C1=C\c1ccc(Sc2nc3ccccc3[nH]2)o1` gave SIRT5 block 9, ERp5 inh 12, DENV2 CPE rescue 3, Rtt109 Vps75 13 and PDI inh -2.
Screening CCc1ccc2nc(N3CCC(C(=O)N4CCC5(CC4)OCCO5)CC3)sc2c1 returned SIRT5 block 30*, ERp5 inh 4, DENV2 CPE rescue -3, Rtt109 Vps75 13 and PDI inh -9.
